# From PubChem BioAssay
# The list is not random: actives were taken first. Their share in the collection is about 6.1%.
# FLuc inh: blocks Photinus pyralis firefly luciferase activity | hit rate 2.2% among 72,000 | Potency, µM (highest dose often 57.1 µM), without a hit: at the highest dose activity change, negative = inhibition, usual class: inhibitors | AID 411 | purified firefly luciferase, luminescence, 8 min | P08659; also: potency is read from the fitted curve at half-maximal effect; % is scaled to controls: 0 for no effect and ±100 for the full control effect; nearly all actives have a fitted effect of over 40% in size
#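 Inhibition of light generation by firefly luciferase from ATP and luciferin was profiled with concentration-response curves per sample, ATP held at 10 uM within the enzyme's linear range. Plates were read by luminescence after an 8-minute ambient incubation.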
# TSHR agonist: agonists of human thyroid stimulating hormone receptor; P16473; HEK293-CNG-TSHR cells (CNG channel as cAMP sensor), membrane potential dye, cAMP; Potency, µM (highest dose often 57.1 µM), without a hit: top-dose activation, hits mostly activators; hit rate 0.48% among 73,000; AID 926; active = well fitted activation curve with a large enough effect in the main read-out, with a control signal flat, not every such curve was filed as active; inconclusive = small, poorly fitted or top-dose-only effect, or a change in a side signal; inactive = no such curve, though single readings can be large or run the other way; % of control where 0% means no effect;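 also: the control signal comes from parental cells without the receptor; potency is read from the fitted curve at half-maximal effect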
#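 HEK 293 cells stably expressing TSHR and a modified CNG channel, with CNG-only parental cells as counterscreen, were preloaded 60 min at room temperature with membrane potential dye containing 100 uM RO 20-1724. Compound exposure was 30 min, and depolarization was read as fluorescence at 590 nm.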
# GBA activity: modulators of human glucocerebrosidase. AID 360. Potency, µM. hit rate 1.1% among 48,000. purified enzyme, resorufin glucoside fluorescence (screen aimed at inhibitors), 20 min; in the data active = potency below about 15 µM; inconclusive = mostly about 16 µM to 33 µM;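 also: potency is read from the fitted curve at half-maximal effect; the screen sought inhibitors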
# Target sequence (P04062 whole entry, looked up): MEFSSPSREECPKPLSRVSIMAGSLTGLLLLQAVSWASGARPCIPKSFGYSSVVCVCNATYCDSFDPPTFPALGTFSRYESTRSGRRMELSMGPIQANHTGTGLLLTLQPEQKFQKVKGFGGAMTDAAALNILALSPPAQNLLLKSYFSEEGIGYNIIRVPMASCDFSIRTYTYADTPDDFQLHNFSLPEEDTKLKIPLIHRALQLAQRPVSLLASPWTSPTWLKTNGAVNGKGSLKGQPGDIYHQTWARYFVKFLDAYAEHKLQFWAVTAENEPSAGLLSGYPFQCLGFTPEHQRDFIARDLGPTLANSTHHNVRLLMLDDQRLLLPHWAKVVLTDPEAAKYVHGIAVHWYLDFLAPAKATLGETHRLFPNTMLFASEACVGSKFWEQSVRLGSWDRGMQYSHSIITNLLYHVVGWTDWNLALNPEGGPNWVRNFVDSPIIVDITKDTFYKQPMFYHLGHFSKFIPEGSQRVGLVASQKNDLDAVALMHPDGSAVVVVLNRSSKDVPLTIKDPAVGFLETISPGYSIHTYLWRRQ
#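 Normal human glucocerebrosidase (0.2 nM final) was assayed with resorufin β-D-glucopyranoside (30 uM final) in 50mM citric acid/KH2PO4, 10mM sodium taurocholate, 0.01% tween-20, pH 5.9. Compounds were titrated; fluorescence (Ex 548, Em 600) read after 20 min at RT.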
# HEK293 cAMP ctrl: parental HEK293 cAMP activation (counter-screen); parental HEK293 CNG cAMP sensor, membrane potential fluorescence; Potency, µM (titrated, usually from 57.1 µM), inactives show at the top dose activation, hits mostly activators; hit rate 2.5% among 73,000; also: potency is read from the fitted curve at half-maximal effect; % of control where 0% means no effect; nearly all actives have a fitted effect of over 55% in size
#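 Parental HEK 293 cells stably expressing a modified CNG channel (no TSHR) report cAMP rise as membrane depolarization. Membrane potential dye with 100 uM RO 20-1724 was loaded for 60 min at room temperature, then compound added for 30 min; fluorescence read at 590 nm.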
# Bst PK mod: pyruvate kinase (B. stearothermophilus) modulation; purified pyruvate kinase, luminescence ATP production; ribose 5-phosphate activator present at AC10; Potency, µM; hit rate 1.2% among 51,000; AID 361; in the data active = potency below about 11 µM; inconclusive = mostly about 12 µM to 25 µM;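 the screen sought inhibitors and activators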;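 also: potency is read from the fitted curve at half-maximal effect; scaled between full activation by ribose 5 phosphate and full inhibition by luteolin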
# ERK AVP block: blocks ERK signaling stimulated by vasopressin | HEK293-V1b, vasopressin-stimulated pERK AlphaScreen | Potency, µM (top dose mostly 57.5 µM), inactives show top-dose activity, negative = inhibition, hits mostly inhibitors | hit rate 0.99% among 72,000; also: potency is read from the fitted curve at half-maximal effect; % is scaled to controls: 0 for no effect and ±100 for the full control effect; nearly all actives have a fitted effect of over 55% in size
#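 Overnight-seeded V1b-HEK293 cells in 1% FBS got compound, then vasopressin (25 nM final, 5 min, 37C), then lysis buffer. AlphaScreen detection of phospho-ERK; activity normalized to basal and full-stimulation controls.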
# parental cAMP: TSHR-independent cAMP elevation, counter-screen; parental HEK293 CNG biosensor, cAMP membrane potential fluorescence; AID 953; activity change, negative = inhibition, % at 32.9 µM; shares compounds with TSHR agonist; 150 tested, under 10 active
# * marks the source's active call; other numbers are inactive results; ? = inconclusive; nt = no result given; ! = not confirmed by another sample; [ ] = remark or other dose. Unless noted, calls follow the shape of the dose curve; as a rule, active = well fitted curve in the direction sought with a large enough effect; inconclusive = small, poorly fitted or top-dose-only effect, or another doubt; inactive = no such curve, though single readings can be large; an effect the other way counts as inactive or inconclusive.
SMILES,FLuc inh,TSHR agonist,GBA activity,HEK293 cAMP ctrl,Bst PK mod,ERK AVP block,others
CN1CC[C@@]2(CCCN(C(=O)c3ccco3)C2)C1,2%[11.4 µM],2%,nt,1%,nt,2%,
C[C@@H](Cc1ccc2c(c1)OC(C(=O)O)(C(=O)O)O2)NC[C@H](O)c1cccc(Cl)c1,0%,nt,nt,21%,nt,0%,
COc1cccc(N2CCN(Cc3cccc(Cl)c3)CC2)c1,1%,25µM*,nt,13%,nt,15%,
COC[C@@H]1OC(=O)c2coc3c2[C@]1(C)C1=C(C3=O)[C@H]2CCC(=O)[C@]2(C)C[C@@H]1OC(C)=O,-6%,4%,nt,8%,nt,nt,
CCCn1c(C)c(C(=O)c2cccc3ccccc23)c2ccccc21,-1%,?,nt,13µM*,nt,35%,
Clc1cc(Cl)cc(Cl)c1,nt,?,nt,-18%,nt,-28%,
NC(=O)CN1C[C@@H](O)CC1=O,1%,4%,nt,28%,nt,4%,
Cn1cnc2cc(NC(=O)c3ccc(Cl)cc3)ccc21,13µM*,-6%,nt,5%,nt,4%,
O=c1[nH]c(=O)n(Cc2ccco2)c(O)c1C=NC1CC1,-2%,nt,>77,8%,>57,-12%,parental cAMP=5
COc1ccc(C(=O)O)cc1OC,nt,nt,nt,nt,nt,25%,
CN(C(=O)c1ccco1)C1(c2ccccc2Cl)CCCCC1=O (stereo not given),4%,?,>77,20µM*,>57,-19%,
O=P(c1ccccc1)(c1ccccc1)N1CC2(CC2)CC(O)(c2ccccc2)C1 (stereo not given),nt,?,nt,0.79µM*,nt,13%,
O.O.[NH-]C1(C(=O)O)CCCC1.[NH-]C1(C(=O)O)CCCC1.[Ni+2],0%[11.4 µM],-1%[11.4 µM],nt,13%[11.4 µM],nt,10%[11.5 µM],
O=C1CN=C(c2ccccc2)c2oc3ccc(Br)cc3c2N1,-4%,?,3.3*,?,>57,-6%,
CN(C)c1ccc(CN2CC=C(c3ccc(F)cc3)CC2)cc1,5%,-9%,nt,-9%,nt,?,parental cAMP=6[25.6 µM]
c1coc(CNc2ncnc3nc[nH]c23)c1,3%,?,nt,5µM*!,nt,-13%,
CN(C(=O)Cc1ccc(Cl)c(Cl)c1)[C@H](CN1CCCC1)c1ccccc1,0%,?,nt,32µM*,nt,50%,
CC(=O)[C@H]1CC[C@H]2[C@@H]3CCC4=CC(=O)CC[C@]4(C)[C@H]3CC[C@]12C,1%[25.5 µM],?,nt,?,>26,?,
C=CCN1CC[C@@]23CCCC[C@@H]2[C@@H]1Cc1ccc(O)cc13,0%,21%,nt,11%,nt,21%,
CCCCOCCCn1c(N)c(C(=O)OCCOC)c2nc3ccccc3nc21,2%[25.5 µM],nt,nt,nt,>26,nt,
Oc1ccc2c3c1O[C@@H]1c4[nH]c5c(c4C[C@@]4(O)[C@@H](C2)N(CC2CC2)CC[C@]314)C[C@]1(O)[C@@H]2Cc3ccc(O)c4c3[C@@]1(CCN2CC1CC1)[C@H]5O4,0%,?,nt,?,nt,7%,
